The panel holds about 83,000 compounds, 20% with a hit somewhere; the sample as a whole holds those more often.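 Cells were grown in 96-well plates and exposed to the test compound at a single concentration for 48 hours; results are reported as percent growth, with values below 10 considered active.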 The source made the active and inactive calls.
test system: MDA-MB-468 breast; assay: NCI-60 one-dose screen, 48 h (100 = growth as untreated, 0 = no growth, -100 = all killed); conditions: 10 µM unless noted

SMILES	growth
COc1ccc(/C=C2\Oc3cc(OCCCN4CCCC4)ccc3C2=O)c(OC)c1	62% (inactive)
O=c1c(-c2ccc3c(c2)OCO3)coc2c(CO)c(O)ccc12	-14.5% (active)
COc1ccc2nc3cc(Cl)ccc3c(Nc3ccc(O)cc3)c2c1	46% (inactive)
CCOc1ccc(-c2nc3ccc(-c4nc5ccc(N6CCN(C)CC6)cc5[nH]4)cc3[nH]2)cc1OCC	-44.5% (active)
CCOC(=O)/C(=C/c1ccccc1)C(=O)c1ccccc1	85.6% (inactive)
CN1CCN(CCC(=O)Nc2cccc(-n3cc(-c4ccncc4)c(-c4ccc(Cl)c(O)c4)n3)c2)CC1	12.7% (inactive)
CCc1c2c(nc3ccc(OC(=O)N4CCC(N5CCCCC5)CC4)cc13)-c1cc3c(c(=O)n1C2)COC(=O)[C@]3(O)CC	-31.2% (active)
COc1cc(/C(Cl)=C/C=C/C(=O)c2c(C)[n+]([O-])c3ccc(Cl)cc3[n+]2[O-])cc(OC)c1OC	-11.2% (active)
O=C(Oc1cccc2ccccc12)c1ccccc1C(=O)c1ccccc1	103% (inactive)
O=C1NCN(c2ccccc2)C12CCN(CCCC(c1ccc(F)cc1)c1ccc(F)cc1)CC2	43% (inactive)
Clc1nc(Nc2ccccc2)nc(Nc2ccccc2)n1	57.3% (inactive)
CCOC(=O)c1c(Nc2ccccc2)nn2c(N)c(C#N)c(-c3ccc(Cl)cc3)nc12	76.8% (inactive)
Cc1nc2ccccc2c(/C=C/c2ccc(F)cc2)c1C(N)=O	107% (inactive)
C=CCn1c(C)nc2cc(Nc3nc(N4CCOCC4)nc4nc[nH]c34)ccc21	85.1% (inactive)
CCOc1cc2ncc(C#N)c(Nc3ccc(F)c(Cl)c3)c2cc1NC(=O)CC1CCSS1 (stereo not given)	-74.2% (active)
Cc1ccc(NC(=O)NC2CCCCC2)cc1	93.5% (inactive)
CSC(=N\N=C\c1ccc(N(C)C)cc1)/N=C/N(C)C	83.5% (inactive)
CS(=O)(=O)c1ccc(NC(=O)c2ccccc2)nc1	105% (inactive)
CC(=O)Nc1ccc(OC(=O)c2ccccc2O)cc1	117% (inactive)
CCC[CH2][Sn]1([CH2]CCC)[O]C2C(CO)OC(n3ccc(N)nc3=O)C2[O]1 (stereo not given)	-82.9% (active)

SMILES	growth
c1ccc([P+](CCC[P+](c2ccccc2)(c2ccccc2)c2ccccc2)(c2ccccc2)c2ccccc2)cc1	23.7% (inactive)
COc1ccc(-c2cc(-c3cccnc3)nc3sc4c(=O)[nH]c(-c5ccc(Cl)cc5)nc4c23)cc1OC	97.8% (inactive)
CCCCCCCCN(CCCCCCCC)CC(O)c1cc(-c2ccccc2)nc2ccc(OC)cc12 (stereo not given)	104% (inactive)
Nc1nc2ccccc2c2c(=O)c3cc(F)ccc3sc12	-27.2% (active)
Oc1ccccc1O	91.1% (inactive)
CCOC(=O)c1ccc(-c2ccc3cc(OC)ccc3c2)nc1C	119% (inactive)
O=C1Nc2ccc(F)cc2/C1=N/c1nnc(Sc2ccccc2)s1	-0.912% (active)
Cc1ccc(-c2cc3c(cc2O)C2CCCCC2(N2CCOCC2)O3)cc1 (stereo not given)	87.9% (inactive)
COc1ccc(-c2nn(-c3ccc(NC(=O)c4ccc(Cl)c(C(F)(F)F)c4)cc3)cc2-c2ccncc2)cc1Cl	9.51% (active)
O=C(CCl)c1ccc2c(c1)CCCC2	116% (inactive)
Cc1cc(N2CCCC2)nc(N(CCCNc2ccnc3cc(Cl)ccc23)Cc2ccccn2)n1	53.2% (inactive)
CC(=O)CC/C=C(\C)[C@H](O)[C@H](C)C(=O)O[C@H]1C[C@H](C)C=C2C=C[C@@]3(C)O[C@@H](O)CC(=O)[C@]3(C)[C@H]21	-65.4% (active)
COc1cc(Br)c(-c2nc(-c3ccccc3)c(-c3ccccc3)n2Cc2ccccc2)cc1OC	54% (inactive)
COc1ccc2c(c1)c(=O)oc1c(C)c(OCC(C)=O)ccc12	88.5% (inactive)
CC(=O)/C(N=Nc1ccc(S(=O)(=O)c2ccc(N=N/C(C(C)=O)=C(/C)O)cc2)cc1)=C(\C)O	108% (inactive)
O=C(c1ccccc1)c1ccccc1Cl	110% (inactive)
C=C1CC2(OC1=O)C(=O)Nc1ccccc12 (stereo not given)	-11.5% (active)
CCCCCCN=C(N)CCCCCCCCCCC(N)=NCCCCCC	-8.12% (active)
CCN1C(=O)N(CC)C2Nn3c(s/c(=C\c4cccc(F)c4)c3=O)=NC21 (stereo not given)	17.8% (inactive)
N=C(N)c1ccc(-c2ccc(-c3cccs3)s2)s1	-90.3% (active)
